# Most compounds without a hit are left out; they make up all but 2.2% or so of the library.
# GRK2 inh: blocks RNA aptamer binding to human GRK2; inhibition of aptamer binding, % at 10 µM; AID 488847; actives 0.59% (n = 330,000); bead flow cytometry, FAM-aptamer displacement from GRK2;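 active = inhibition of aptamer binding above 40%, roughly 3 SD of noise, on plates passing a quality check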;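 note: median bead fluorescence of bound FAM aptamer so fluorescent compounds give negative values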
# TMEM16A inh: inhibitors of mouse TMEM16A calcium-activated chloride channel | HEK293 TMEM16A/YFP iodide influx fluorescence, ionomycin | AID 588511 | normalized B-score (activity score, 25-100; higher = stronger inhibition) at 10 µM | actives 1.2% (n = 310,000) | Q8BHY3;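 active = ratio plate-corrected score three or more library SD toward inhibition, starting fluorescence score within five deviations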;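 note: score derived from kinetic fluorescence span divided by baseline fluorescence per well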
# NOD2-RIPK2 inh: NOD2-RIPK2 protein interaction inhibition | O43353 | CHO BLA complementation NOD2-RIPK2, CCF4 ratio | inhibition, % at 4.98 µM | AID 624267 | actives 0.38% (n = 360,000); in the data active = inhibition above about 21%;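 note: 0% = vehicle only and 100% = reference blocker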
# TLR4 MyD88 comp: blocks binding of human TLR4 to MyD88. HeLa CL3-4 TLR4/MyD88 BLA complementation, FRET ratio. inhibition, % at 8.4 µM. actives 0.18% (n = 200,000); in the data active = inhibition above about 25%;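 note: 0% = vehicle and 100% = reference inhibitor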
# Target sequence (O00206 whole entry, looked up): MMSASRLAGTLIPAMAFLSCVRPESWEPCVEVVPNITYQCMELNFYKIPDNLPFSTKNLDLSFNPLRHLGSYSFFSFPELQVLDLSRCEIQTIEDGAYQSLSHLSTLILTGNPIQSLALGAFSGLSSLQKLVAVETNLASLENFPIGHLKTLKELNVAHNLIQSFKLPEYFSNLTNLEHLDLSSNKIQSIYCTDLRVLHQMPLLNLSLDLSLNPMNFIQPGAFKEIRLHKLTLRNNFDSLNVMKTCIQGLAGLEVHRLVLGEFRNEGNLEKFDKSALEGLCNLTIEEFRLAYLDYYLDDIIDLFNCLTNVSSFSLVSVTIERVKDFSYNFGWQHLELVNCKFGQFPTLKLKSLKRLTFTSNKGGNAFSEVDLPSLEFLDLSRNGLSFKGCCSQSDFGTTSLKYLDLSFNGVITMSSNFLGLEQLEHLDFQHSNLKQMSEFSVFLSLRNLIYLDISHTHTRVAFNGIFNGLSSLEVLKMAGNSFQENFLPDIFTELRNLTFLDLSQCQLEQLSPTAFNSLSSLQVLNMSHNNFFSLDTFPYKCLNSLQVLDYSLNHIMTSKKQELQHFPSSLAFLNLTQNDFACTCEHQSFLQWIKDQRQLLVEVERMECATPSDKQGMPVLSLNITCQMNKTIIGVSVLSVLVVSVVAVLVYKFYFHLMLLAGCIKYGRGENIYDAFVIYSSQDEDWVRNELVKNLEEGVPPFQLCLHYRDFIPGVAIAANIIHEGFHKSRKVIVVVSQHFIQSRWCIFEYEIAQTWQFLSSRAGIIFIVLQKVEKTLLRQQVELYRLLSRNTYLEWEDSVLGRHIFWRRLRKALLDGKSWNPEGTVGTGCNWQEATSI
# Target sequence (Q99836 whole entry, looked up): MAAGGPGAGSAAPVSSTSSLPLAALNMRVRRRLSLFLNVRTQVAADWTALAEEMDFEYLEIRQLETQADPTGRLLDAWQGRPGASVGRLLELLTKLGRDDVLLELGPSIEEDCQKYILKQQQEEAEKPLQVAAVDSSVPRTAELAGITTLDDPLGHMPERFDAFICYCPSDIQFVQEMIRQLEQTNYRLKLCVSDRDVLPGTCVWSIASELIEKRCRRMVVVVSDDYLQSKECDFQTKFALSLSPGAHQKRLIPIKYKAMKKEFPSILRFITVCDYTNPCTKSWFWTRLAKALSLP
# TMEM16A act: activators or potentiators of mouse TMEM16A chloride channel; Q8BHY3; HEK293 TMEM16A/YFP-H148Q/I152L, iodide quench fluorescence; active compounds read low; B-score at 10 µM; actives 0.3% (n = 340,000);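 active = fluorescence-ratio B-score plate-corrected deviation score at least 3 library SD below zero, with starting fluorescence score within 5 deviations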;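 note: channel opened by trigger with iodide after compound preincubation; score built on the fluorescence ratio of max minus min over baseline; more negative score means more quench and so TMEM16A activation or potentiation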
# TLR9-MyD88 inh: blocks human TLR9 binding to MyD88; Q9NR96+Q99836; CHO BLA complementation TLR9-MyD88, CCF4 FRET ratio; actives 0.21% (n = 340,000); inhibition, % at 4.98 µM;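 active = inhibition above the mean over all tested compounds plus 3 SD, cut at about 21% in these data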;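 note: 0% = DMSO only wells and 100% = clavulanate BLA inhibitor control wells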
# GRK2 CP1: human GRK2 inhibition confirmation, cherry pick 1; shares compounds with GRK2 inh; bead-bound GRK2, FAM-aptamer displacement, flow cytometry; aptamer displacement, % at 10 µM; actives 4% (n = 2,000); AID 504451;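 active = aptamer displacement above 40%, near three times the noise of non-fluorescent compounds, on plates passing quality checks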;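 note: negative values mostly reflect intrinsic compound fluorescence rather than true enhancement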
# Aptamer quench 1: quenches fluorescent RNA aptamer, GRK2 hit artifact | shares compounds with GRK2 inh | Fluorescent RNA aptamer beads, quenching, flow cytometry; active compounds read high | fluorescence change (kMESF span), kMESF (concentration not given with the values) | 110 tested, under 10 active | AID 504521;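 active = compounds whose bead fluorescence drops by more than 37 kMESF across the dose range, marking them as dye quenchers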
# FAM quench CP1: counter-screen for GRK2 aptamer inhibitors: fluorescent aptamer quenchers; shares compounds with GRK2 inh; Carboxyfluorescein RNA aptamer on beads, flow cytometry quenching; active compounds read low; fluorescence response (% of DMSO), % at 10 µM; 2,000 tested, under 10 active;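 active = compounds that quench the bead-bound fluorescent RNA probe, cutting fluorescence to under half of the solvent control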;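 note: counterscreen run without GRK2 so only probe quenching by compound is measured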
# GRK2 CP2: human GRK2 inhibition confirmation, cherry pick 2; shares compounds with GRK2 inh; bead-bound GRK2, FAM-aptamer displacement, flow cytometry; inhibition of aptamer binding, % at 10 µM; 360 tested, under 10 active; AID 504782;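 active = inhibition of aptamer binding above 40%, about triple the noise seen with nonglowing compounds, on plates passing quality control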;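 note: negative values mostly come from compounds that fluoresce themselves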
# Aptamer quench 2: quenches fluorescent RNA aptamer, GRK2 hit artifact | shares compounds with GRK2 inh | Streptavidin beads, FAM-RNA aptamer fluorescence quenching, flow cytometry | change in fluorescence (kMESF span), kMESF (test concentration not listed) | 25 tested, under 10 active;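 active = compounds quenching the bead-bound labeled aptamer, with fluorescence dropping by more than 37 kMESF over the dose range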
# FAM quench SP: aptamer fluorescence quenching in GRK2 counter-screen | shares compounds with GRK2 inh | carboxyfluorescein RNA aptamer beads, flow cytometry quenching; active compounds read low | fluorescence response vs DMSO, % at 10 µM | 360 tested, under 10 active | AID 588494;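 active = response vs DMSO under 50%, meaning signal dropped by over half, treated as fluorescence quencher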;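 note: labelled aptamer on streptavidin beads without GRK2 as a quench counter-screen; 100% = bead fluorescence of DMSO wells and lower means quenching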
# FAM quench PS1: counter-screen for GRK2 aptamer binding inhibitors: aptamer fluorescence quenching | fluorescence ratio to DMSO, % at 11.1 µM | 35 tested, under 10 active | AID 588496 | shares compounds with GRK2 inh | Bead-bound FAM RNA aptamer fluorescence quenching, flow cytometry; active compounds read low;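 active = compounds that dim the fluorescent label, raw bead signal shifting by over 33 units between lowest and highest dose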
# * marks the source's active call; other numbers are inactive results; i = inactive; / = no result given.
SMILES,GRK2 inh,TMEM16A inh,NOD2-RIPK2 inh,TLR4 MyD88 comp,TMEM16A act,TLR9-MyD88 inh,GRK2 CP1,FAM quench CP1,others
CC[n+]1c(/C=C(\C)SC)sc2ccccc21,5,i,1,-8,i,-11,/,/,
CCCc1cc(=O)oc2c(CN3CCN(C)CC3)c(O)ccc12,51*,i,-4,/,i,2,0,98,
COc1ccc(CN2C(=O)CCCC2(C)c2nc3ccccc3[nH]2)cc1 (centres undefined),/,/,-1,/,/,/,/,/,
Cc1cccc(C)c1-n1nnnc1C1c2ccccc2C(=O)N1C1CC1 (centres undefined),/,/,-10,/,/,/,/,/,
CS(=O)(=O)N1CCN(c2ccccc2NC(=O)Cc2ccccc2)CC1,0,i,-1,-3,i,-4,/,/,
Clc1ccc2c(N/N=C/c3cccc(Br)c3)ccnc2c1,73*,i,11,4,i,2,0,93,
O=C(NC1CCCc2ccccc21)c1cccc(S(=O)(=O)N2CCN(c3ccccc3)CC2)c1 (centres undefined),2,i,-4,-15,i,-13,1,128,
CNS(=O)(=O)c1cccc(C(=O)OCC(=O)c2cc(C)n(CC3CCCO3)c2C)c1 (centres undefined),0,/,-8,/,i,-11,/,/,
COC(=O)c1ccc(NC(=O)CCS(=O)(=O)c2ccc(Br)cc2)cc1,58*,i,-2,1,i,-4,34,101,Aptamer quench 1=16;Aptamer quench 2=0.7;FAM quench PS1=103
Cc1ccc(NC(=O)CN(C)CC(=O)Nc2ccc(N3CCOCC3)cc2)c(C)c1,2,i,-7,1,i,-6,1,93,
Cc1c(C(=O)N2CCN(c3ccccn3)CC2)cccc1[N+](=O)[O-],4,i,-5,-3,i,2,1,103,
Cc1cc2ccccc2n1CCNC(=O)c1cccs1,98*,i,-6,1,i,10,81*,88,Aptamer quench 1=28;FAM quench PS1=100
O=C(c1ccco1)N1N=C(c2ccccc2O)CC1c1cccs1 (centres undefined),/,/,-5,/,/,-1,/,/,
CC(C)Cn1c(N)c(C(=O)CSc2ccccc2)c(=O)n(C)c1=O,47*,i,3,-6,i,4,-3,97,
O=c1c2ccccc2nnn1CSc1ccccc1,97*,i,-6,-2,i,-6,/,/,GRK2 CP2=13;FAM quench SP=100
CCCOc1ccc(NC(=O)C2CC(=O)N/C(=N/N=C(\C)CCc3ccc4c(c3)OCO4)S2)cc1 (centres undefined),0,i,-5,-8,i,9,/,/,
CCc1cccc(NC(=O)CCS(=O)(=O)c2ccc(Br)cc2)c1,93*,i,2,/,i,-7,73*,96,Aptamer quench 1=6.4;Aptamer quench 2=1.4
NC(=O)c1cc[n+](CC2=C(C(=O)O)N3C(=O)[C@@H](NC(=O)C(c4ccccc4)S(=O)(=O)[O-])[C@H]3SC2)cc1 (some centres undefined),85*,i,-16,-17,i,-9,99*,96,Aptamer quench 1=-7.8

# Screening results deposited in PubChem by several laboratories.
